Shown are actives, neighbours in structure and some others; about 19% of the full set was active somewhere.
HepG2 tox – counter-screen for TGF-b inhibitors: cytotoxicity in HepG2 cells | HepG2 CAGA-GFP viability, ATP luminescence, 18 h | Potency, µM (top dose mostly 46.1 µM), without a hit: at the top dose activity change, negative = cytotoxicity, actives largely listed as cytotoxic | 410,000 tested, 0.76% active | AID 588856; further: potency means the concentration at half of the fitted maximal effect
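HepG2 CAGA-GFP cells (1000/well, DMEM with 1% FBS) received compound, then TGF-beta at 500 pg/mL final, and were incubated 18 hours at 37 degrees C. Viability was read by CellTiter-Glo luminescence. Media-only wells were set as complete cell-killing and DMSO as no toxicity.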
TDP1 cell CPT – growth inhibition of DT40 Tdp1-/-;hTDP1 cells with camptothecin (screen for TDP1 inhibitors); 420,000 tested, 12% active; chicken DT40 Tdp1-/-;hTDP1 cells + 20 nM CPT, ATP luminescence, 48 h; Potency, µM (series often up to 46.2 µM), without a hit: top-dose activity change, negative = growth inhibition, actives largely listed as inhibitors; further: potency means the concentration at half of the fitted maximal effect; on the % scale 0 is the no-effect control and ±100 the full control effect; nearly all actives have a fitted effect of over 55% in size
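Cell growth measured by CellTiter-Glo luminescence after a minimum 48 h, 37 C compound exposure with 20 nM CPT in Tdp1-knockout DT40 cells stably expressing hTDP1, seeded 400/well; qHTS titration format.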
IL-1B inflam inh – inhibitors of inflammasome signaling (IL-1 beta secretion) | 360,000 tested, 4.7% active | activity change, % at 57.5 µM | THP-1 LPS/ATP IL-1B secretion, AlphaLISA, 16 h; stronger effect = lower value; in the data active means activity change below about -50%; inconclusive means mostly about -30% to -49%; further: on the % scale 0 is the no-effect control and ±100 the full control effect
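THP-1 cells pretreated 1 hr with compounds (up to 57.5 uM final), then stimulated with LPS (250 ng/mL final) plus ATP (1.25 mM final); secreted IL-1B measured by AlphaLISA after 16 hr, decreased signal indicating inhibition.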
TDP1 cell noCPT – qHTS for Inhibitors of human tyrosyl-DNA phosphodiesterase 1 (TDP1): qHTS in cells in absence of CPT; DT40 Tdp1-/- hTDP1 cells, no CPT, ATP luminescence, 48 h; Potency, µM (highest dose often 46.2 µM), for the others: at the highest dose activity change, negative = growth inhibition, actives largely listed as inhibitors; 420,000 tested, 15% active; further: potency means the concentration at half of the fitted maximal effect; on the % scale 0 is the no-effect control and ±100 the full control effect; nearly all actives have a fitted effect of over 55% in size
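Compound effects on proliferation are scored in DT40 Tdp1-/-;hTDP1 cells in the absence of CPT. ATP levels (CellTiter-Glo luminescence) are recorded after a ≥48 hr, 37 °C incubation.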
TDP1 block – TDP1 (human) enzyme inhibition; recombinant TDP1, AlphaScreen DNA substrate cleavage; Potency, µM (top dose mostly 130 µM), for inactives: at the highest dose activity change, negative = inhibition, most hits filed as inhibitors; 350,000 tested, 0.28% active; AID 485290; further: potency means the concentration at half of the fitted maximal effect; on the % scale 0 is the no-effect control and ±100 the full control effect; nearly all actives have a fitted effect of over 40% in size
Target sequence (Q9NUW8 whole entry, looked up): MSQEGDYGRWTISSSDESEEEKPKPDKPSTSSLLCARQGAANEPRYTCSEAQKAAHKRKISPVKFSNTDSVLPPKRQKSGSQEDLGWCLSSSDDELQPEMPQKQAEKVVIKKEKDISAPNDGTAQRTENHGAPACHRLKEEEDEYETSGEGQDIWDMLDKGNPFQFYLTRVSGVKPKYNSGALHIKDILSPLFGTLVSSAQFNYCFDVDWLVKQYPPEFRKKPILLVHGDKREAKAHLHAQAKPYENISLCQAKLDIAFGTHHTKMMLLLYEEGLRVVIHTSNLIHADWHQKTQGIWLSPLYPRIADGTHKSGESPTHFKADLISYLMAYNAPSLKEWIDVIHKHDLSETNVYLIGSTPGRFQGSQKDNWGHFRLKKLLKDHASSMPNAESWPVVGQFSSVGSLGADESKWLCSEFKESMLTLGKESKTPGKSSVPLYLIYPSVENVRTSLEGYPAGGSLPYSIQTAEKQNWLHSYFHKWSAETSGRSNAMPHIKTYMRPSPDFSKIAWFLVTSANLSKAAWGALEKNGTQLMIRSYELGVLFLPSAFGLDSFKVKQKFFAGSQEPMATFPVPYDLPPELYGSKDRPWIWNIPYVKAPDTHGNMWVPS
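Here, a 5' biotin and 3' phosphotyrosine-FITC DNA oligonucleotide reports Tdp1 activity: intact substrate bridges AlphaScreen beads, while cleavage leaves a 3' phosphate and drops signal. All incubations at room temperature.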
TGFb SMAD3 inh – TGF-b pathway inhibition; 410,000 tested, 1.2% active; Potency, µM (series often up to 46.1 µM), for the others: at the highest dose activity, negative = inhibition, usual class: inhibitors; AID 588855; HepG2 CAGA-GFP TGF-b/SMAD3 reporter, GFP fluorescence, 18 h; TGF-beta stimulated, 500 pg/mL final; further: potency means the concentration at half of the fitted maximal effect; on the % scale 0 is the no-effect control and ±100 the full control effect; nearly all actives have a fitted effect of over 65% in size
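Read-out: total well GFP (ex488/em500-530) summed from mean per-cell fluorescence. Cells: HEPG2 CAGA-GFP, 1% FBS DMEM, 18 h at 37 degrees C with 500 pg/mL final TGF-beta. Unstimulated wells served as the full-inhibition control; stimulated DMSO wells = 0%.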
Starred values were filed as active, the others as inactive; [ ] = remark or other dose. Unless noted, the call rests on the fitted dose curve; in most records, active means well fitted curve in the direction sought with a large enough effect; inconclusive means small, poorly fitted or top-dose-only effect, or another doubt; inactive means no such curve, though single readings can be large; an effect the other way counts as inactive or inconclusive.

`Cc1ccc(CCNC(=O)c2ccc(Nc3nc4ccccc4n4nnnc34)cc2)cc1` gave HepG2 tox 1%, TDP1 cell CPT inconclusive, TDP1 cell noCPT 18µM*, TDP1 block -8% and TGFb SMAD3 inh -2%.
For CC1CCc2c(C(=O)NCc3ccco3)csc2C1 (configuration not stated) the results were HepG2 tox -5%, TDP1 cell CPT inconclusive, IL-1B inflam inh -79*, TDP1 cell noCPT 15µM*, TDP1 block -2% and TGFb SMAD3 inh inconclusive.
O=S(=O)(c1cc(F)ccc1F)N1CCN2CCCC2C1 (configuration not stated) was read as HepG2 tox -2%, TDP1 cell CPT 21%, IL-1B inflam inh 0, TDP1 cell noCPT 8% and TGFb SMAD3 inh 5%.
`Cc1ccc(OCC(=O)N(Cc2ccco2)c2ccccn2)cc1` gave HepG2 tox -1%, TDP1 cell CPT inconclusive, TDP1 cell noCPT -5% and TDP1 block -5%.
For COc1ccc(CCNC(=O)c2cc(-c3cc(Cl)ccc3O)n[nH]2)cc1OC the results were HepG2 tox -46%, TDP1 cell CPT inconclusive, IL-1B inflam inh -6, TDP1 cell noCPT 12µM* and TGFb SMAD3 inh -20%.
`CCN(CC)CCC(c1ccc(N(C)C)cc1)c1c(OC)cc(OC)c2c1OC(=O)CC2c1ccc(OC)cc1` (configuration not stated) gave HepG2 tox -22%, TDP1 block 24% and TGFb SMAD3 inh -6%.
Cc1nn(-c2ccccc2)c(C)c1-c1cc(C(=O)N/N=C/c2ccc(O)cc2)[nH]n1 was read as HepG2 tox -23%, TDP1 cell CPT 26µM*, IL-1B inflam inh -22, TDP1 cell noCPT inconclusive, TDP1 block 5% and TGFb SMAD3 inh -20%.
`COc1ccc(F)cc1S(=O)(=O)NCCc1csc(-c2ccc(Cl)cc2)n1` gave HepG2 tox -24%, TDP1 cell CPT inconclusive, TDP1 cell noCPT inconclusive, TDP1 block -1% and TGFb SMAD3 inh 13µM*.
Cc1ccccc1NC(=S)NCc1ccc2c(c1)cc(C)n2C was read as HepG2 tox -53%, TDP1 cell CPT 2.9µM*, IL-1B inflam inh 33, TDP1 cell noCPT 3.3µM*, TDP1 block 3% and TGFb SMAD3 inh 11µM*.
For CCN1C(=O)/C(=C/c2cccs2)SC1=Nc1ccc(OC)cc1 the results were HepG2 tox -12%, TDP1 cell CPT 7.3µM*, IL-1B inflam inh -3, TDP1 cell noCPT 4.1µM*, TDP1 block 4% and TGFb SMAD3 inh 7%.
For Cc1cc[n+](C)c2ccccc12 the results were HepG2 tox -30%, TDP1 cell CPT 4%, TDP1 cell noCPT -21% and TGFb SMAD3 inh -4%.
`CCC(=O)c1ccccc1OCCCN1CCC(Cc2ccccc2)CC1` gave HepG2 tox -41%, TDP1 cell CPT inconclusive, IL-1B inflam inh -89*, TDP1 cell noCPT inconclusive, TDP1 block 6% and TGFb SMAD3 inh inconclusive.
`CCOC(=O)c1ccc(NC(=O)c2c(N)n(Cc3ccccc3)c(=O)[nH]c2=O)cc1` gave HepG2 tox 23%, TDP1 cell CPT 16µM*, IL-1B inflam inh 36, TDP1 cell noCPT -101% and TGFb SMAD3 inh 7%.
Screening O=C(c1cc2nc(-c3ccccc3)cc(-c3ccccc3)n2n1)N1CCN(C(=O)c2ccco2)CC1 returned HepG2 tox -16%, TDP1 cell CPT 23µM*, IL-1B inflam inh inconclusive, TDP1 cell noCPT 15µM*, TDP1 block 0% and TGFb SMAD3 inh -32%.
`Cc1ccc(S(=O)(=O)C2(C(=O)NCCc3ccccc3)CC2)cc1` gave HepG2 tox -8%, TDP1 cell CPT -13%, IL-1B inflam inh 6, TDP1 cell noCPT 23% and TGFb SMAD3 inh 0%.
Screening COC(=O)c1ccc(C)c(NC(=O)c2nn(C)c(=O)c3ccccc23)c1 returned HepG2 tox 0%, TDP1 cell CPT -10%, IL-1B inflam inh 19, TDP1 cell noCPT -25%, TDP1 block 0% and TGFb SMAD3 inh -17%.
Screening COc1cccc2c3c(c(C)nc12)CC(CO)O3 (configuration not stated) returned TDP1 cell CPT inconclusive, TDP1 cell noCPT -19%[9.04 µM] and TDP1 block 7%.
For CC1CCCCC1NC(=O)C1CCN(S(=O)(=O)c2cccc3nonc23)CC1 (configuration not stated) the results were HepG2 tox -2%, TDP1 cell CPT 10%, IL-1B inflam inh 10, TDP1 cell noCPT inconclusive, TDP1 block 3% and TGFb SMAD3 inh 18%.
`COc1ccc(Cl)cc1NC(=O)CN1c2ccccc2S(=O)(=O)c2ccccc21` gave HepG2 tox 2%, TDP1 cell CPT inconclusive, TDP1 cell noCPT -27%, TDP1 block 3% and TGFb SMAD3 inh inconclusive.
For O=c1oc2ccc(Br)cc2cc1S(=O)(=O)c1ccc(F)cc1 the results were HepG2 tox -3%, TDP1 cell CPT -4%, IL-1B inflam inh -78*, TDP1 cell noCPT -112%, TDP1 block 0% and TGFb SMAD3 inh inconclusive.
Screening CC(C)(C)OC(=O)C[C@H]1C/C=C\C[C@@H](CC(=O)N(CCO)Cc2ccccc2)C(=O)N[C@@H](c2ccccc2)COC1=O returned HepG2 tox -36%, TDP1 cell CPT inconclusive, IL-1B inflam inh -4, TDP1 cell noCPT inconclusive, TDP1 block 1% and TGFb SMAD3 inh -43%.
`Cc1cc(O)cc(C)c1Cl` gave HepG2 tox -1%, TDP1 cell CPT 1%, IL-1B inflam inh 21, TDP1 cell noCPT -12%, TDP1 block 2% and TGFb SMAD3 inh -3%.
Screening CN(C(=O)CSc1nncc2ccccc12)c1ccccc1 returned HepG2 tox 1%, TDP1 cell CPT -2%, IL-1B inflam inh -87*, TDP1 cell noCPT -29%, TDP1 block 0% and TGFb SMAD3 inh -5%.
COc1ccc(C=NNC(=O)CCCC(=O)NN=Cc2ccc(OC)c(OC)c2)cc1OC was read as HepG2 tox -7%, TDP1 cell CPT inconclusive, IL-1B inflam inh -1, TDP1 cell noCPT -29% and TGFb SMAD3 inh 0%.
Screening COc1ccc(C(O)(CC(C)C)C(CN2CCOCC2)c2ccccc2)cc1 (configuration not stated) returned HepG2 tox -17%, TDP1 cell CPT inconclusive, IL-1B inflam inh -5, TDP1 cell noCPT 21µM* and TGFb SMAD3 inh inconclusive.
